Bioassay records as filed in PubChem BioAssay.
CYP2C19 inh – blockers of cytochrome P450 2C19 activity – biochemical, luminescence, ADME assay, primary screen. CYP2C19 Supersomes, luciferin-H EGE luminescence, 30 min. inhibition, % at 5 µM. actives 21% (n = 96,000);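 active means CYP2C19 inhibition above a set limit at 5 µM in the primary screen, cut at about 50% in these data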
EphB4 antag – EphB4-ephrin-B2 interaction antagonists, primary screen, biochemical, TNYL-RAW peptide probe, fluorescence polarization | Ephrin type-B receptor 4 (Homo sapiens), P54760 | EphB4 LBD / TNYL-RAW-Alexa532 peptide | inhibition, % at 7 µM | actives 0.15% (n = 97,000);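 active means inhibition above the screen-wide mean inhibition plus 3 SD, cut at about 15% in these data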
CYP2C9 inhib – blockers of cytochrome P450 2C9 activity – biochemical, luminescence, ADME assay, primary screen | actives 20% (n = 96,000) | CYP2C9 Supersomes, luciferin-H conversion | P11712 | inhibition, % at 5 µM;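 active means blocking of liver enzyme CYP2C9 beyond about 50% at 5 µM, limit read from the data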
CYP2C19 act – human CYP2C19 activators, primary screen, biochemical, luminescence; 96,000 tested, under 10 active; activation factor at 5 µM; recombinant CYP2C19, luciferin-H EGE luminescence; stronger effect = higher value; 0 = fully inhibited enzyme, 1 = untreated enzyme; Cytochrome P450 2C19 (Homo sapiens), P33261;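 active means activation factor of at least 2 at 5 µM in the primary screen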
CYP2C9 act – human CYP2C9 activators, primary screen, biochemical, luminescence | recombinant CYP2C9, luciferin-H conversion; stronger effect = higher value; factor 1 = untreated enzyme, 0 = blocked | activation factor at 5 µM | Cytochrome P450 2C9 (Homo sapiens), P11712 | actives 1.4% (n = 96,000) | AID 1024, 2008;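 active means activation factor of 2 or more for CYP2C9 at a 5 µM dose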
Each line names hits and unclear results; the compound was inactive in the other large screens. An excerpt weighted towards active compounds, which were near 27% of everything screened.

c1coc(Cn2c(SCc3nc4ccccc4[nH]3)nnc2-c2cnccn2)c1	CYP2C19 inh 67.4, CYP2C9 inhib 80.6
C=CCn1c(SCC(=O)Nc2ccc3c(c2)OCCO3)nnc1-c1ccccn1	none
Cc1ccc2nc(Cc3ccc(N)cc3)[nH]c2c1	CYP2C19 inh 82.3
Cc1noc(C)c1S(=O)(=O)N1CCC(C(=O)Nc2ccc(OC(F)(F)F)cc2)CC1	none
O=C(Nc1ccc2c(c1)OCCO2)c1ccc(Cl)c(S(=O)(=O)N2CCOCC2)c1	CYP2C19 inh 63.3
CCCCCSc1nnc2c(n1)OC(C)N(C(C)=O)c1ccccc1-2 (stereo not drawn)	none
O=C(CCN1CCc2ccccc2C1)Nc1ccc(F)cc1	CYP2C19 inh 61
COc1ccc(C2=NN(CN3C(=O)C(=O)c4ccccc43)C(c3ccc(C)cc3)C2)cc1 (stereo not drawn)	CYP2C19 inh 51, CYP2C9 inhib 76
CCOC(=O)CN1C(=O)C(O)(C2CCc3ccccc3C2=O)c2ccccc21 (stereo not drawn)	CYP2C19 inh 73
N#Cc1c(-c2ccco2)cc(-c2cccnc2)nc1N	none
COCCCNc1nc2c([nH]1)c(=O)[nH]c(=O)n2C	none
CCn1c(SCc2ccc(C#N)cc2)nnc1-c1cccc(Cl)c1	CYP2C19 inh 65.0
O=C(Nc1ccc(F)cc1)C1CCCN(S(=O)(=O)c2cccc3cccnc23)C1 (stereo not drawn)	CYP2C19 inh 67.5
Cc1ccc(Cl)cc1N1CCN(S(=O)(=O)c2ccc3c(c2)OCCO3)CC1	CYP2C9 inhib 79.5
CCCOn1nnnc1-c1ccccc1	none (no result: CYP2C19 inh, CYP2C9 inhib, CYP2C19 act, CYP2C9 act)
CN(C)c1nc(Oc2ccc(=O)n(C)n2)nc(N2CCOCC2)n1	none
COc1cccc2cc(C(=O)N(C)C3CCN(C)CC3)c(=O)oc12	none
COc1ccc(CCNC(=O)Cc2cc(OCc3ccccc3)c(OC)cc2[N+](=O)[O-])cc1OC	CYP2C9 inhib 55
Cc1ccc(CSc2nc3c(c(=O)[nH]2)CCC3)cc1	CYP2C9 inhib 56
CCCc1[nH]nc2c1C(c1ccc(OC)c(CSC3=NCCS3)c1)C(C#N)=C(N)O2 (stereo not drawn)	CYP2C9 inhib 57.8
COc1ccc(CCNC(=O)CNS(=O)(=O)c2ccc(Br)s2)cc1OC	none
CC12Cc3ccc4ccccc4c3C=C1C[N+](C)(C)C2 (stereo not drawn)	none
O=C(CSc1nnc(Cn2cnc3ccccc32)o1)Nc1cccc2ccccc12	none
CCn1c(SCc2nc(-c3ccccc3)no2)nnc1-c1cccs1	CYP2C19 inh 51, CYP2C9 inhib 52
COc1ccc(-c2cn3c(C)c(C(=O)Nc4ccncc4)sc3n2)cc1	none
CNC(=O)CN(C1CCCCC1)S(=O)(=O)c1ccc(F)cc1	CYP2C19 inh 66
CCN(CC)CCNC(=O)c1ccc(CS(=O)(=O)c2ccc(Br)cc2)o1	none (no result: CYP2C19 inh, CYP2C9 inhib, CYP2C19 act, CYP2C9 act)
Cc1cc(C(=O)CSc2nnc(-c3ccccc3)o2)c(C)n1CC1COc2ccccc2O1 (stereo not drawn)	CYP2C19 inh 88
CCOCCOC(=O)c1[nH]c2c(c1C)C(=O)CC(c1ccc(N(C)C)cc1)C2 (stereo not drawn)	CYP2C9 inhib 85.2
CSCCC(NC(=O)c1ccc(Cl)cc1)C(=O)NC(C)(C)C (stereo not drawn)	CYP2C9 inhib 62
Clc1ccccc1CSc1nnc(-c2ccccn2)n1Cc1ccco1	none
CCOC(=O)C1CCN(S(=O)(=O)c2c(C)[nH]c(=O)[nH]c2=O)CC1	none (no result: EphB4 antag)
Cc1nnc(SC(C)C(=O)Nc2ccc3c(c2)OCCO3)s1 (stereo not drawn)	none
COC(=O)c1ccc(C(=O)OC)c(NS(=O)(=O)c2ccc(NC(C)=O)cc2)c1	CYP2C19 inh 61.7, CYP2C9 inhib 89.9 (no result: EphB4 antag)
O=C(Cn1nnc(-c2cccs2)n1)N1CCc2ccccc2C1	none
CCn1c(=S)ccc2ccc(OC)cc21	CYP2C19 inh 64
CC(=O)Nc1cccc(-c2csc(Nc3ccccn3)n2)c1	none
COc1ccc(C(=O)c2c(C(F)(F)F)oc3c2C(=O)c2ccccc2C3=O)cc1	CYP2C19 inh 75, CYP2C9 inhib 78
Cc1ccc(-c2nc3sc4c(N)ncnc4c3c3c2CCCC3)cc1	none
COc1ccc(-c2noc(-c3ccc(Br)o3)n2)cc1OC	none
COc1ccc(C2/C(=C(\O)c3ccc4c(c3)OCCO4)C(=O)C(=O)N2Cc2ccco2)c(OC)c1 (stereo not drawn)	none (no result: CYP2C19 inh, CYP2C9 inhib, CYP2C19 act, CYP2C9 act)
CS(=O)(=O)N(CC(=O)Nc1ccccc1)Cc1ccc(Cl)cc1	CYP2C19 inh 96.1, CYP2C9 inhib 88.7
CC(Oc1ccc(C(=O)NCCc2ccccc2)cc1)C(=O)O (stereo not drawn)	none
C=CCSc1nncn1/N=C/c1ccc(OC)cc1	CYP2C19 inh 81.6
CN(C)c1ccc(NC(=O)c2ccc(COc3cccc(Cl)c3)o2)cc1	CYP2C9 inhib 70.7
O=C(O)C1C2CCCCC2=C2CCCCC2C1C(=O)O (stereo not drawn)	none
C=CCN(CC=C)C(=S)NC(=O)c1ccc(OC)c(Br)c1	CYP2C19 inh 74
OCCN(Cc1ccccc1)Cc1ccccc1F	CYP2C19 inh 77
CCCn1c2c(c(O)c(C(=O)Nc3nc(C)cs3)c1=O)CCCC2	none
O=C(NCCCN1CCOCC1)C1CC(=O)N(CCc2ccccc2)C1 (stereo not drawn)	none
Cc1ccc(N2CCN(C(=O)CNS(=O)(=O)c3ccc(Br)s3)CC2C)cc1 (stereo not drawn)	CYP2C19 inh 52.5
c1ccc2c(c1)CCN(c1ncnc3c1[nH]c1ccccc13)C2	CYP2C19 inh 95, CYP2C9 inhib 95 (no result: EphB4 antag)
CCOC(=O)c1cnc(SCc2ccc(C(C)(C)C)cc2)nc1N	CYP2C9 inhib 70
Cc1nc(-c2ccccc2)sc1-c1nc(-c2cccs2)ncc1S(=O)(=O)c1ccccc1	CYP2C9 inhib 62.2
CCOCCOC(=O)COc1ccc(N2C(=O)c3ccccc3C2=O)cc1	none (no result: EphB4 antag)
Cc1ccc(NC(=O)c2cccc3c2C(=O)N(C2CCCCC2)C3)cc1	none
O=C(O)CCC(=O)Nc1ccc(S(=O)(=O)N2CCCC2)cc1	CYP2C19 inh 50.5 (no result: EphB4 antag)
CN(C(=O)c1ccccc1NC(=O)C(F)(F)F)c1ccccc1	none
Cc1ccc(SC(CC(=O)c2ccc(C)cc2)C(=O)O)cc1 (stereo not drawn)	CYP2C9 inhib 95
Cc1nccn1CCC(=O)O	none (no result: EphB4 antag)
COCCNc1nc(SCC(=O)N2CCN(c3ccccc3OC)CC2)nc2ccccc12	none
COc1ccc(C2CC(=O)N3CN(c4ccccc4F)CSC3=C2C#N)cc1OC (stereo not drawn)	CYP2C9 inhib 83.9
O=C(C/C=N/OCc1ccc(F)cc1Cl)c1cnc(-c2ccccc2)s1	CYP2C19 inh 53
N#CC1=C(N)OC2=C(C(=O)CCC2)C1c1ccncc1 (stereo not drawn)	none
Cc1ccc(S(=O)(=O)Nc2c(C)ccc3nsnc23)cc1	none (no result: CYP2C19 inh, CYP2C9 inhib, CYP2C19 act, CYP2C9 act)
O=C(Nc1ccc(Cl)cc1)C1CC=CCC1C(=O)OCC(F)(F)C(F)F (stereo not drawn)	none
O=C(O)COCc1nc2ccccc2[nH]1	none
COc1cccc(Nc2ncccc2C(=O)NCc2ccccc2)c1	none
Cc1ccc(-c2nnn(CC(=O)N(CC3CCCO3)C(C(=O)NC3CCCCC3)c3ccc(F)cc3)n2)o1 (stereo not drawn)	none
COc1ccc(CCN2CNc3c(c(=O)n(C)c(=O)n3C)C2)cc1	none (no result: EphB4 antag)
